This passage reports Potency and activity (max response) results from PubChem BioAssay (NCATS).

Structures are written as SMILES. Where “and” joins values, the source holds several entries; their conditions need not be identical. Equal entries are not always repeated. Results filed as inconclusive are left out. Values without a mark were called inactive. Calls of active or inactive are those of the source. The call rests on the fitted dose curve; in most records, active means well fitted curve in the direction sought with a large enough effect; inconclusive means small, poorly fitted or top-dose-only effect, or another doubt; inactive means no such curve, though single readings can be large; an effect the other way counts as inactive or inconclusive.

A short description of test [1]: Viability qHTS for spleen associated tyrosine kinase inhibitor (SYKi) naive MV4-11 cells (AID 1963823). Further: nearly all actives have a fitted effect of over 40% in size. The following applies: MV4-11 AML viability, CellTiter-Glo luminescence, 72 h; series mostly up to 45 µM. The procedure, abridged: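 SYKi-naive MV4-11 AML cells, 500 per well, were exposed to library compounds for 72 hr at 37 C, 5% CO2. Viability was then read by CellTiter-Glo luminescence after 10 min at room temperature.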

Test [2] in a line: Cellular viability qHTS for adrenocortical cancer (ACC) cell line SW-13 (AID 1963989). Further: nearly all actives have a fitted effect of over 65% in size.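 On activity (max response): cells grown in serum-free medium with ITS supplement; on the % scale 0 is the no-effect control and ±100 the full control effect.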 Particulars: SW-13 ACC cells viability, CellTiter-Glo, 48 h; activity (max response): hits give low values. The procedure, abridged: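 Luminescent ATP read-out (CellTiter-Glo, 20 min at room temperature) measured metabolically competent SW-13 cells after 48 h compound treatment. Final concentrations spanned up to 46 uM; bortezomib served as positive control.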
Background: In qHTS, concentration-response curves come from the screen itself.

A short description of test [3]: Quantitative highthroughput screen to assess conditional lethalithy of SEM cells grown in RPMI1640 with unreated serum (RPMI+s) (AID 1963883). Further: nearly all actives have a fitted effect of over 35% in size. The following applies: SEM B-ALL cells, CellTiter-Glo viability, 48 h; series mostly up to 45.8 µM. The procedure, abridged: (§1)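 Each medium arm—HPLM with 10% dialyzed FBS, or RPMI1640 with 5 mM glucose and 10% untreated or dialyzed FBS—was screened against an 11-point, 3-fold compound titration for 48 h at 37 °C, with CellTiter-Glo luminescence as endpoint.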
For orientation: ATP-based viability assays read luminescence as a measure of living cells.

Test [4] can be described thus: Cellular viability qHTS for adrenocortical cancer (ACC) cell line NCI-H295R (AID 1963990). Further: nearly all actives have a fitted effect of over 60% in size. Particulars: CellTiter-Glo ATP luminescence, 48 h; series mostly up to 46.1 µM. The procedure, abridged: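 IC50 and maximal efficacy derive from four-parameter logistic modelling of titration curves, with reads scaled between DMSO-only wells (0%) and doxorubicin hydrochloride (100% inhibition). Compounds spanned up to 46 uM over 48 h.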

Test [5] in a line: Quantitative highthroughput screen to assess conditional lethalithy of SEM cells grown in Human Plasma-Like Medium with dialyzed fetal bovine serum (HPLM+ds) (AID 1963882). Further: nearly all actives have a fitted effect of over 35% in size. The following applies: SEM B-ALL cells in HPLM+ds, CellTiter-Glo viability, 48 h; series mostly up to 45.8 µM. The method in brief:
as §1

Test [6] is described as follows: Quantitative highthroughput screen to assess conditional lethalithy of SEM cells grown in RPMI1640 with dialyzed fetal bovine serum (RPMI+ds) (AID 1963884). Further: nearly all actives have a fitted effect of over 35% in size. Particulars: SEM B-ALL cells, RPMI+dialyzed FBS, CellTiter-Glo viability, 48 h; series mostly up to 45.8 µM. The method in brief:
as §1
Potency means the concentration at half of the fitted maximal effect.

In the case of `CN1[C@@H]2CC(OC(=O)[C@H](CO)c3ccccc3)C[C@H]1[C@@H]1O[C@@H]12` (some centres not stated), the Potency result in test [1] is “inactive”. Besides, the activity (max response) in test [2] was 1.78%.
As to `CCN(CC)CCCCNc1ncc2cc(-c3cc(OC)cc(OC)c3)c(NC(=O)NC(C)(C)C)nc2n1`, the Potency in test [1] is 5.8 µM (active) and 8.33 µM (active); in test [3], 16.6 µM (active); in test [2], 28.2 µM (active); in test [4], 25.1 µM (active).
In the case of `CC(C)(C)CC(C)(C)c1ccc(OCCOCC[N+](C)(C)Cc2ccccc2)cc1`, the Potency in test [1] was 2.37 µM (active) and 1.16 µM (active); in test [2], 5.17 µM (active).
On to `Cc1ccc(C(N)=O)cc1Nc1nccc(-c2cn(C(C)C)c3cnccc23)n1`, for which the Potency in test [1] was 0.0231 µM (active); in test [5], 3.32 µM (active); in test [3], 3.72 µM (active); in test [6], 2.09 µM (active); in test [4], 12.6 µM (active).
In the case of `CSCC[C@H](NC(=O)[C@H](Cc1c[nH]c2ccccc12)NC(=O)CCNC(=O)OC(C)(C)C)C(=O)N[C@@H](CC(=O)O)C(=O)N[C@@H](Cc1ccccc1)C(N)=O`, the Potency entry in test [1] is “inactive”. The activity (max response) in test [2] was 1.93%.
On to `O=C1Cc2cc(Cl)ccc2N1`, for which, in test [1], the Potency result is “inactive”. For the same compound, the activity (max response) in test [2] was 11.1%.
In the case of `Cc1ccc(Nc2nccc(N(C)c3ccc4c(C)n(C)nc4c3)n2)cc1S(N)(=O)=O`, the Potency in test [1] was 0.742 µM (active); in test [5], 16.6 µM (active); in test [3] it was 14.8 µM (active); in test [6], 14.8 µM (active). Also, the Potency result in test [4] was “inactive”.
Consider `O=C(O)c1ccc(CCCc2ccc(OCCc3ccc(F)cc3)cc2)o1`, for which the values for the Potency in test [1] and in test [2] were 5.17 µM (active) and 17.8 µM (active), respectively.
Turning to `O=C1OCCN1/N=C/c1ccc([N+](=O)[O-])o1`, in test [1], the Potency result was “inactive”. In test [2], the activity (max response) was -0.921%.
As for `CC(C)C(=O)OCC(=O)[C@@]12O[C@H](C3CCCCC3)O[C@@H]1C[C@H]1[C@@H]3CCC4=CC(=O)C=C[C@]4(C)[C@H]3[C@@H](O)C[C@@]12C`, in test [1], the Potency is 5.9 µM (active). Besides, the activity (max response) in test [2] is -10.3%.
Taken in the same sequence, the figures for `Nc1ccc(N)c([N+](=O)[O-])c1` were 24.3 µM (active) and -20.8%.
As to `Cc1oc(-c2ccccc2)nc1CCC(=O)c1ccc(CC2SC(=O)NC2=O)cc1` (configuration not stated), the Potency result in test [1] was “inactive”. Further, in test [2], the activity (max response) was -12.1%.
Consider `Cc1[nH]nc(C(F)(F)F)c1Cc1sc2c(c1C(=O)N1C[C@](C)(O)CO1)c(=O)n(C)c(=O)n2C(C)C`, for which the Potency result in test [1] is “inactive”. Besides, the activity (max response) in test [2] is 14.8%.
In the case of `CCCC(=O)OCOC(=O)C1=C(C)NC(C)=C(C(=O)OC)C1c1cccc(Cl)c1Cl` (configuration not stated), in test [1], the Potency entry is “inactive”. Besides, in test [2], the activity (max response) was 6.2%.
Turning to `Nc1c2ccccc2nc2ccccc12`, the Potency in test [1] was 2.99 µM (active); in test [2], 7.31 µM (active).
As for `O=C1c2ccccc2S(=O)(=O)N1CCCCN1CCN(c2ncccn2)CC1`, the Potency entry in test [1] and in test [4] was “inactive” in each case. The activity (max response) in test [2] was -8.3%.
For `CN(C)CCOc1ccc(/C(=C(/CCCl)c2ccccc2)c2ccccc2)cc1`, the Potency in test [1] is 14.8 µM (active); in test [4] it was 8.91 µM (active). Moreover, the activity (max response) in test [2] was -6.2%.
Turning to `Cc1cc2c(OCC(CNC(C)(C)C)OC(=O)c3ccccc3)cccc2[nH]1` (configuration not stated), the Potency entry in test [1] and in test [4] was “inactive” throughout. The activity (max response) in test [2] was 7.67%.
